CHO-K1 Ca antag: counter-screen for M1 antagonists: effect in parental CHO-K1 cells | ATP-induced calcium, Fluo-8 fluorescence | inhibition, % at 3 µM | 0.6% of 360,000 active;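 active = inhibition above a per-plate cutoff, the plate's mean sample inhibition plus 3 SD, cut at about 24% in these data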;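 note: 0% = DMSO plus EC80 ATP and 100% = DMSO alone without ATP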
CHRM1 agonist: agonists of human M1 muscarinic receptor. P11229. CHO-K1 hM1, Fluo-8 calcium fluorescence, agonist mode; 0% DMSO, 100% acetylcholine EC100. activation, % at 3 µM. 0.33% of 360,000 active;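 active = activation above the run's mean compound activation plus 3 SD, cut at about 16% in these data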;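 note: peak over basal fluorescence ratio within a 140 s kinetic read after compound addition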
Target sequence (P11229 whole entry, looked up): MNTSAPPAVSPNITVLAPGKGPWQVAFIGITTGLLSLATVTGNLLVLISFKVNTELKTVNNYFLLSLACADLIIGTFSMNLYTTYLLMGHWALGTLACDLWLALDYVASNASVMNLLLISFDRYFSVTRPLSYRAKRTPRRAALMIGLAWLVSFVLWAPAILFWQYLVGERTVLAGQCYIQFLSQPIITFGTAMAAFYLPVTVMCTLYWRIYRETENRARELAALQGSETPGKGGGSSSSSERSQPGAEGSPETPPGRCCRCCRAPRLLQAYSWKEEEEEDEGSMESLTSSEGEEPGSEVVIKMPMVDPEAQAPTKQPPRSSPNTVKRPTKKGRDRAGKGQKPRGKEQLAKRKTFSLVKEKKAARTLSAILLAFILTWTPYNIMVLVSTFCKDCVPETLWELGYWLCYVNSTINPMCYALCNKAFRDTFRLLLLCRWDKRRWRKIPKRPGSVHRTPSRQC
M1 PAM: potentiates human M1 receptor response to acetylcholine; P11229; CHO-K1 hM1, Fluo-8 calcium fluorescence, ACh EC20; 0% = ACh EC20, 100% = maximal ACh; activation, % at 3 µM; 0.088% of 360,000 active; in the data active = activation above about 19%, passing the limit was not always enough
CHO-K1 Ca PAM: nonselective activator or artifact in parental CHO-K1 calcium assay | activation, % at 3 µM | 0.02% of 360,000 active | ATP EC20, Fluo-8 calcium fluorescence; 0% at ATP EC20, 100% at ATP max;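 active = activation above the run cutoff, the mean activation of all test compounds plus 3 SD, cut at about 40% in these data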;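 note: peak over basal fluorescence ratio in a 140 s read after ATP addition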
M1 antag: antagonists of human M1 muscarinic receptor | CHO-K1 hM1, Fluo-8 calcium fluorescence, ACh EC80 antagonist | inhibition, % at 3 µM | 1.3% of 360,000 active | AID 588852;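 active = percent inhibition above its own plate's cutoff, namely the mean of that plate's compound wells plus 3 SD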;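 note: peak over basal fluorescence ratio during 140 s after agonist addition; 0% = ACh EC80 plus DMSO and 100% = DMSO alone without agonist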
CHO-K1 Ca ag: M1 agonist counterscreen hit in parental CHO-K1 cells. Fluo-8 calcium fluorescence; scaled to maximal ATP response, vehicle zero. activation, % at 3 µM. 0.48% of 360,000 active; in the data active = activation above about 15%;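 note: untransfected CHO-K1 host cells lacking M1 receptor as counterscreen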
* = called active by the depositor. Shown are actives, neighbours in structure and some others; about 2.4% of the full set was active somewhere.

SMILES	CHO-K1 Ca antag	CHRM1 agonist	M1 PAM	CHO-K1 Ca PAM	M1 antag	CHO-K1 Ca ag
O=S1(=O)CCOCCCN1Cc1cccc(C(F)(F)F)c1	-24	-5	8	9	-15	1
O=C1NC(=S)NC1=Cc1ccccc1O	23	19*	-8	-17	5	17*
COc1cccc(C(c2nnnn2C(C)(C)C)N2CCN(C/C=C/c3ccccc3)CC2)c1OC (stereo not drawn)	17	-11	-30	-6	42*	0
O=C1OC(N2C(=O)CC[C@H]2C(=O)NCC2CCCO2)c2ccccc21 (stereo partly drawn)	8	-4	2	12	102*	1
OC(C#CCCN1CCCCC1)(c1ccccc1)C1CCCCC1 (stereo not drawn)	0	-7	-25	1	97*	1
Cc1ccc(C)c(NC(=O)C2CCN(S(=O)(=O)c3ccc4c(c3)NC(=O)CO4)CC2)c1	-8	-4	-3	4	36*	2
CCCCCCCCCCCCCCCC[N+](C)(C)CC	-4	0	-26	15	90*	2
COc1ccc(NC(=O)CSc2ccc3nnc(-c4ccccn4)n3n2)c(OC)c1	0	-3	11	11	-8	1
O=c1[nH]cc(CCCc2ccccc2)c(=O)[nH]1	-15	-1	9	18	-6	0
O=CN1Cc2[nH]c3ccccc3c2N(c2ccc(Cl)cc2)C1=O	27*	-3	2	-8	11	0
FC(F)(F)c1cccc(NC(=S)NC2CCCC2)c1	25*	-4	-14	-16	18	9
CN(Cc1ccccc1)C1=CC(=[N+]2CCCCC2)CC(C)(C)C1	9	-1	-13	6	39*	3
CCc1ccc(C(=O)C[n+]2cccc3cc(OC)ccc32)cc1	3	-9	-29	8	59*	0
CCCNC(=O)c1cc(C2CCCCN2C(=O)OCC(C)C)on1 (stereo not drawn)	5	-9	-20	-12	42*	0
Cc1ccc(C(=O)Cn2cnc3ccccc3c2=O)cc1	-16	-2	-5	30	-24	0
COC(=O)c1ccc(/C=N/n2c(C)nc3ccccc3c2=O)cc1	-9	-3	5	0	-7	1
COc1ccccc1-n1nc(C(=O)NCc2ccco2)c2ccccc2c1=O	1	-2	-14	4	15*	0
Cc1nn(C)c2nc(-c3cccs3)cc(C(F)(F)F)c12	-4	-6	-9	-2	12	1
CCOC(=O)N1CCC(NC(=O)C2CCCN(S(=O)(=O)c3cccnc3)C2)CC1 (stereo not drawn)	42*	-2	3	-7	-8	0
N#Cc1ccccc1CSc1nc2ccc(NC(=O)c3ccccc3C(=O)O)cc2s1	31*	-13	3	-12	3	3
CCCCOP(=O)(c1ccc(N(C)C)cc1)C(Nc1ccccc1)c1ccccc1 (stereo not drawn)	11	-3	-14	14	30	27*
Cc1ccc(Oc2ccc(NC(=O)c3ccco3)cc2)cc1	27*	0	10	-6	3	0
COc1ccccc1NC(=O)N1c2ccc(F)cc2CCC1C (stereo not drawn)	24*	-2	-4	-9	17	0
Cc1nnc(SCC(=O)Nc2cc(Cl)ccc2Cl)n1CC1CCCO1 (stereo not drawn)	-12	-3	11	8	-16	2
CC1(C)CC(=O)C(C=Nc2ccccc2C(=O)O)=C(O)C1	0	-6	9	12	-5	0
SMILES	CHO-K1 Ca antag	CHRM1 agonist	M1 PAM	CHO-K1 Ca PAM	M1 antag	CHO-K1 Ca ag
CCN(Cc1ccccc1)C(=O)c1nn(-c2ccc(OC)cc2)c(=O)c2c1c1ccccc1n2C	15	-7	-19	-7	23*	7
COc1ccc(NC(=S)NNc2ccc(C(=O)O)cc2)cc1	-8	0	17	8	-19	0
CC(C)(C)OC(=O)N1CCC(Cc2cc(-c3cccnc3)no2)(C(=O)O)CC1	-3	-1	2	0	-2	0
CCCC(=O)N1CCC1(C)C(=O)Nc1cc(OC)ccc1OC (stereo not drawn)	-9	0	20	1	-18	0
Cc1[nH]c2ccccc2c1C(C[N+](=O)[O-])c1cccc(O)c1 (stereo not drawn)	6	-1	-13	-1	37*	7
COc1cc(OC)cc(C(=O)NN2CCOCC2)c1	-10	-1	9	3	-11	0
CCOC(=O)Nc1cccc(OCC(=O)Nc2ccc3c(c2)CCC3)c1	-4	-7	-11	2	4	2
O=C(CSc1nnc(CNC(=O)c2ccco2)o1)Nc1cccc(F)c1	-1	-2	3	-27	-2	1
CN1CCN(CCC(=O)N2c3ccccc3Sc3ccc(Cl)cc32)CC1	6	-7	-27	-5	57*	0
CC(C)Cn1c(=O)[nH]c(=O)c2c(C(F)(F)F)cc(-c3ccccc3)nc21	4	-3	1	-1	4	2
N#Cc1ccccc1S(=O)(=O)NC(=O)[C@H]1O[C@@H](n2cnc3c(N)ncnc32)[C@H](O)[C@@H]1O	-15	-1	-4	6	-31	0
O=C(COc1ccc(Cl)cc1Br)NC(=O)NC1CCCC1	20	-6	-17	-33	31*	-1
Cc1ccc(S(=O)(=O)N(C)c2ccc3c(ncn3C)c2[N+](=O)[O-])cc1	17	-4	-15	-13	31	-1
O=C(Nc1cccc(F)c1)c1c(F)c(F)c(F)c(F)c1F	24*	-1	-10	-6	16	6
CCCCCCCC[n+]1cccc(C(=O)N(CC)CC)c1	-11	-12	-1	20	-3	1
CCOC(=O)c1ccc(NC(=S)N2CCSC2c2ccc(Cl)cc2)cc1 (stereo not drawn)	13	34*	2	6	45*	8
Cn1c(=O)[nH]c(=O)c2c1nc(N1CCN(Cc3ccccc3)CC1)n2CCSc1ncccn1	4	-5	-14	3	33*	5
CCCCCCCn1ccc(=N)cc1	-6	-5	-20	5	41	0
CCOC(=O)C1(Cc2cccc(OC)c2)CCN(C/C=C/c2ccccc2)CC1	0	-5	-8	-1	10	5
COC(=O)c1ccc(/C=C(\C#N)c2nc3ccccc3s2)cc1	6	2	1	9	8	1
CC(=O)c1cccc(NS(=O)(=O)c2ccc(-c3cnc(C4CC4)o3)cc2)c1	12	4	-12	1	32*	16*
CCOCCCNC(=O)CN(c1cc([N+](=O)[O-])ccc1OC)S(C)(=O)=O	-4	8	9	18	-5	1

Screening data from PubChem BioAssay.
